High-throughput results as filed in PubChem BioAssay.
Dicer inh: inhibitors of Dicer pre-microRNA processing, primary screen, biochemical, cat-ELCCA, chemiluminescence; cat-ELCCA pre-miR-21 Dicer processing; hits give high values; z-score at 25 µM; AID 1347074, 2019; actives 6% (n = 47,000); Endoribonuclease Dicer (Homo sapiens), Q9UPY3; in the data active = z-score above about 3, passing the limit was not always enough;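 note: plate controls were vehicle for no effect and no enzyme for full effect; higher signal means more uncleaved substrate so more Dicer inhibition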
Target sequence (Q9UPY3 whole entry, looked up): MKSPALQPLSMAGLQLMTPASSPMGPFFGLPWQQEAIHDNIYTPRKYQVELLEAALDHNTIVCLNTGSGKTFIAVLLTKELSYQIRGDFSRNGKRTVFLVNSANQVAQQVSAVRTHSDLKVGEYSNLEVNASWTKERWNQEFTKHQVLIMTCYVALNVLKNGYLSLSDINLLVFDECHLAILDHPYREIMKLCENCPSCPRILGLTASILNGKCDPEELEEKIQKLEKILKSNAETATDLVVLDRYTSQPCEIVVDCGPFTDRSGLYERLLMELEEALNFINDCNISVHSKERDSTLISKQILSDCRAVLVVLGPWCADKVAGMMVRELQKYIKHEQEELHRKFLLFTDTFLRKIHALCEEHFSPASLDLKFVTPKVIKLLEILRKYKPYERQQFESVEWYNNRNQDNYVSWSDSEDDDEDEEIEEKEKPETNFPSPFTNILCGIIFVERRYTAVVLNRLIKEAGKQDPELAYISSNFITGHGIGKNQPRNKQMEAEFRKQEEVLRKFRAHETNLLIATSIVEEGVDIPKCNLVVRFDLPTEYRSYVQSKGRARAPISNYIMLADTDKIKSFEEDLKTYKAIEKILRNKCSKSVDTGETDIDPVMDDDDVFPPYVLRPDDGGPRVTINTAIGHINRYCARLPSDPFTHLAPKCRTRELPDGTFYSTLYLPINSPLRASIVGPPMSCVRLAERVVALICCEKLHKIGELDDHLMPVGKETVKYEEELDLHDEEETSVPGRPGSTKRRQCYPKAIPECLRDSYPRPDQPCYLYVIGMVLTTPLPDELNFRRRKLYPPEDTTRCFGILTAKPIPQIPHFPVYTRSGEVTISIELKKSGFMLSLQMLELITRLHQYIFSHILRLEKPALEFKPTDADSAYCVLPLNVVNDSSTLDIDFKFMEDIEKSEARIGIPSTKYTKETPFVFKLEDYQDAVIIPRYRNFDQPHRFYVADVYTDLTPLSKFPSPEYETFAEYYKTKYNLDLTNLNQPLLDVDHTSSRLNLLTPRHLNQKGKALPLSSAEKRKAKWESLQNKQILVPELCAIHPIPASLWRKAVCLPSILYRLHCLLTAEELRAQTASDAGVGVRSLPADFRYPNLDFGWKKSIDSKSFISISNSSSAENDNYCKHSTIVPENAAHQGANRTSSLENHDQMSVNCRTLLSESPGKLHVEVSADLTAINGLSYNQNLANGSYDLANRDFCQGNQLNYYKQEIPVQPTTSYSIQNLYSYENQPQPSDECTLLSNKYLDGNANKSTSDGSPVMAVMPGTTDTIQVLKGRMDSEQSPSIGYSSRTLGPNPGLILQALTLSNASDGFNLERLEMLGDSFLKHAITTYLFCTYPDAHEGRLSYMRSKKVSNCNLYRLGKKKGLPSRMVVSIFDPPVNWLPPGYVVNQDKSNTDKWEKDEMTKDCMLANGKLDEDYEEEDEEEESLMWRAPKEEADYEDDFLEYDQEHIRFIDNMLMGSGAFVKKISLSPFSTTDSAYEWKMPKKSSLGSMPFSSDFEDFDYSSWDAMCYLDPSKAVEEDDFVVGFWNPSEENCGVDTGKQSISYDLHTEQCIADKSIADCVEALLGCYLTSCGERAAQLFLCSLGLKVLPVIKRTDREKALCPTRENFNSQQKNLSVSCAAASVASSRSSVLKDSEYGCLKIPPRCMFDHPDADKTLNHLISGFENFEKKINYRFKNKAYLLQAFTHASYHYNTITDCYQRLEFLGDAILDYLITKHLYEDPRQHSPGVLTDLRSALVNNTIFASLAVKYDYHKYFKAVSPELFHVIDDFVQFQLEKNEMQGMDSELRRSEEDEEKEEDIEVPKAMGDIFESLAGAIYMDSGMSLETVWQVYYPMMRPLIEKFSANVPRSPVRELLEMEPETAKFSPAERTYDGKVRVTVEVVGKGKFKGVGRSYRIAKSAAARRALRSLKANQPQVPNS
An asterisk follows results filed as active. The entries come from a sample that favours hits as a whole.

How did COc1ccc(N2C(=O)CSC2=O)cc1 do in these assays?
Dicer inh: 1.8

What do the screens show for `Cc1cccc2nc(CSc3nncn3-c3ccccc3)cn12`?
Dicer inh: -0.94

What do the screens show for `CCC(C)OC(=O)C(C)Oc1ccc2c(=O)c(Oc3ccccc3Cl)coc2c1` (centres undefined)?
Dicer inh: -0.01

What do the screens show for `Cc1ccc2ccc(C(Nc3ccccn3)c3ccccc3C)c(O)c2n1` (centres undefined)?
Dicer inh: 0.11

How did CC(=O)/C(N=Nc1cc(F)c(Br)cc1F)=C(\C)O do in these assays?
Dicer inh: 1.5

What do the screens show for `CS(=O)(=O)/C(C#N)=C/Nc1ccc(OC(F)(F)F)cc1`?
Dicer inh: 2.7

What do the screens show for `O=C(c1nc2nc(-c3ccccc3)cc(C(F)(F)F)n2n1)N1CCOCC1`?
Dicer inh: -0.57

What do the screens show for `N[C@@H](Cc1c[nH]c2ccccc12)C(=O)O`?
Dicer inh: -1.1

How did CSc1sc(C#N)c2c1/C(=N/OC(C)=O)CCC2 do in these assays?
Dicer inh: -1

How did CCCCc1ccc(N2CC(C(=O)Nc3sc4c(c3C#N)CCCC4)CC2=O)cc1 (centres undefined) do in these assays?
Dicer inh: -3.6

How did O=c1c2[nH]cnc2n(-c2ccccc2F)c(=O)n1Cc1ccccc1F do in these assays?
Dicer inh: 0.16

Results for CCCN1C(=O)C(O)(CC(=O)c2ccc3c(c2)OCO3)c2cc(Br)ccc21 (centres undefined) ?
Dicer inh: 2.8

Results for COc1ccc(NC(=O)Nc2nnc(C3CC3)s2)cc1OC1CCCC1 ?
Dicer inh: 6.5*

Results for COC(=O)c1cc(-c2ccc(S(=O)(=O)N3CCOCC3)cc2)c(C(F)(F)F)s1 ?
Dicer inh: -1.4

What do the screens show for `N#CCCN/N=C/c1ccc2c(c1)OCO2`?
Dicer inh: 0.11

Results for Cc1cscc1S(=O)(=O)c1ccc(Cl)cc1 ?
Dicer inh: -1.3

Results for CCOC(=O)c1c(NC(=O)CCC(=O)O)sc2c1CCCCC2 ?
Dicer inh: -0.71

What do the screens show for `CC(C)(C)c1ccc2nc(/C(=C\c3ccc(F)cc3)NC(=O)c3ccccc3)[nH]c2c1`?
Dicer inh: 0.48

What do the screens show for `CCOC(=O)C(NCCc1ccccc1)(NC(C)=O)C(F)(F)F` (centres undefined)?
Dicer inh: 0.6

What do the screens show for `Cc1cc(Cl)ccc1NCN1C(=O)CCC1=O`?
Dicer inh: 5.2*

What do the screens show for `CCOc1ccc(S(=O)(=O)Nc2cccnc2)cc1C`?
Dicer inh: 0.51

What do the screens show for `Nc1ccccc1C(=O)NNC(=O)c1ccccc1Cl`?
Dicer inh: -0.1

What do the screens show for `Cc1cc(C)nc(NS(=O)(=O)c2ccc(NC(=O)Nc3ccc(OCc4ccccc4)cc3)cc2)n1`?
Dicer inh: 1.6

How did N#CC(=C1SCCS1)S(=O)(=O)c1ccc(Cl)cc1 do in these assays?
Dicer inh: -0.22

What do the screens show for `CCOC(=O)CN1C(=O)C2CC=C(Cl)CC2C1=O` (centres undefined)?
Dicer inh: 3.1*

How did CCc1ccc(CN2CCN(Cc3cccnc3)CC2)cc1 do in these assays?
Dicer inh: 3.1*

Results for O=C(Oc1cccc(Br)c1)c1ccco1 ?
Dicer inh: 2.9

What do the screens show for `Cc1cc2n(n1)C(c1sccc1C)Nc1ccccc1-2` (centres undefined)?
Dicer inh: 1.2

How did Cn1c2c(c(=O)n(C)c1=O)CN(CCc1ccccc1)CN2 do in these assays?
Dicer inh: -3.7

Results for Cc1oc2cc(O)ccc2c(=O)c1-c1nc2ccccc2n1C ?
Dicer inh: 1

How did Oc1c(C(Nc2ccccc2Cl)c2cccnc2)ccc2cccnc12 (centres undefined) do in these assays?
Dicer inh: 6.2*

How did Nc1nccc(-c2nn(-c3ccc(F)cc3)ccc2=O)n1 do in these assays?
Dicer inh: 0.22

Results for CC(=O)c1cc2cc(Cl)cc(Cl)c2o1 ?
Dicer inh: 1

How did CC1(C)CC(=O)c2cnc(N3CCN(Cc4ccc5c(c4)OCO5)CC3)nc2C1 do in these assays?
Dicer inh: 1.1

Results for Cc1csc(NC(=O)COCC(=O)O)c1-c1nc2ccccc2s1 ?
Dicer inh: 1.3

What do the screens show for `Cc1cc(N=C(N)N=C(N)N)ccc1Br`?
Dicer inh: 0.97

Results for CCOc1ccc(S(=O)(=O)Nc2ccc3oc(C)c(C(=O)OCCOC)c3c2)cc1 ?
Dicer inh: 0.74

What do the screens show for `N=Cc1cc(-c2ccccc2)oc1S`?
Dicer inh: -1.4

What do the screens show for `O=C(NC1CCCCC1)c1cnn2c1NC(c1ccc(Br)cc1)CC2C(F)(F)F` (centres undefined)?
Dicer inh: 5.6*

How did C#CCOc1nc2c(c(=O)n(C)c(=O)n2C)n1Cc1ccccc1 do in these assays?
Dicer inh: 0.67

How did Cc1ccc(S(=O)(=O)Oc2ccc(-c3ccc(OS(=O)(=O)c4ccc(C)cc4)cc3)cc2)cc1 do in these assays?
Dicer inh: -0.18

What do the screens show for `Cc1nc(C)nc(N(CCS(=O)(=O)c2ccccc2)CCS(=O)(=O)c2ccccc2)n1`?
Dicer inh: -1.4

What do the screens show for `CC(=O)NOC(=O)c1c(-c2c(Cl)cccc2Cl)noc1C`?
Dicer inh: 0.86

How did O=C1/C(=C/c2cccs2)COC/C1=C\c1cccs1 do in these assays?
Dicer inh: 4.2*

Results for CCOC(=O)C(NC(=O)c1ccccc1Cl)(Nc1ccccn1)C(F)(F)F (centres undefined) ?
Dicer inh: 3.4*

How did Cc1nc(C)c(-c2csc(Nc3ccc(O)cc3)n2)s1 do in these assays?
Dicer inh: 6.1*

What do the screens show for `Cn1c(Oc2ccc(F)cc2)nc2c1c(=O)n(Cc1ccccc1)c(=O)n2C`?
Dicer inh: 0.4

Results for Cc1ccc(C(=O)n2nc(C)c(Sc3nccn3C)c2C)cc1 ?
Dicer inh: -0.79

What do the screens show for `COc1ccccc1C1CCN(c2ccc(C(F)(F)F)cc2[N+](=O)[O-])CC1`?
Dicer inh: 0.04

Results for COc1ccccc1OCCSc1nc2ncnc(N)c2[nH]1 ?
Dicer inh: -0.36

What do the screens show for `CCc1ccc(NCN2C(=O)c3ccccc3C2=O)cc1`?
Dicer inh: 2.7

Results for O=c1oc(-c2cccs2)nc2c(Br)cc(Br)cc12 ?
Dicer inh: -0.36

Results for CC1CC(NC(=S)NC2CC3CC2C2C=CCC32)CC(C)(C)C1 (centres undefined) ?
Dicer inh: 3.1*

What do the screens show for `O=C(O)CCCN1C(=O)C(=O)/C(=C(\O)c2ccc(F)cc2)C1c1cccnc1` (centres undefined)?
Dicer inh: 0.01

What do the screens show for `COC(=O)Cc1nc(NC(=O)c2nc(-c3ccccc3)oc2C)sc1C`?
Dicer inh: 0.09

Results for C=CCOC(=O)C1=C(C)NC2=C(C(=O)CC(C)(C)C2)C1c1ccc(OC(C)=O)cc1 (centres undefined) ?
Dicer inh: -0.25

What do the screens show for `Cc1c(/C=C/c2ccnc(SCC(=O)Nc3ccccc3)n2)sc2ccccc12`?
Dicer inh: 2.2

What do the screens show for `O=S(=O)(Nc1nc(-c2ccc(Cl)cc2Cl)cs1)c1ccc(Cl)cc1`?
Dicer inh: 10

Results for COc1ccc(OCCSc2nc3ccccc3n2CC(=O)O)cc1 ?
Dicer inh: 0.55

Results for Cc1ccc(F)cc1NC1OC(=O)c2ccccc21 (centres undefined) ?
Dicer inh: -1.4

What do the screens show for `Cc1ccc(S(=O)(=O)Nc2ccc3oc(=O)sc3c2)c(C)c1`?
Dicer inh: 1.1

How did CC1=C(C(=O)Nc2ccc(C)cn2)C(c2cccc(Br)c2)C2=C(CC(C)(C)CC2=O)N1 (centres undefined) do in these assays?
Dicer inh: 1.3

How did CCc1cc2c(=O)c(-c3nc4ccccc4n3C)coc2c(CN(C)C)c1O do in these assays?
Dicer inh: 3.4*

Results for CCOC(=O)c1c(CN(CC)CC)oc2ccc(OC)cc12 ?
Dicer inh: 0.26

Results for Cn1c(Oc2ccc(Br)cc2)nc2c1c(=O)n(Cc1ccc(Br)cc1)c(=O)n2C ?
Dicer inh: 1.2

Results for COC(=O)CSCC(=O)Nc1scc(C)c1C(N)=O ?
Dicer inh: -1.3
